Screening data: PubChem, National Center for Advancing Translational Sciences (NCATS)
Sampled rows, rich in hits. Any-hit rate of the full collection: about 10%.
GPT2 inhibitor: GPT2 alanine aminotransferase inhibition; Q8TD30; Recombinant GPT2, coupled pyruvate oxidase/HRP Amplex Red fluorescence; Potency, µM (series often up to 57.7 µM), for the others: at the top dose activity change, negative = inhibition, hits mostly inhibitors; 100,000 compounds, 0.25% hits; AID 1671188; also: nearly all actives have a fitted effect of over 60% in size
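Recombinant GPT2 (10ng/uL) with 250uM a-KG and 2mM L-alanine, 30 min at room temperature, in HEPES pH 7.5 buffer. Pyruvate detected by pyruvate oxidase/HRP/Amplex Red fluorescence after 30 min in the dark; AOA (50uM) as positive control.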
NIH3T3 tox: NIH 3T3 cell cytotoxicity. 94,000 compounds, 4.3% hits. NIH 3T3 viability, CellTiter-Glo ATP luminescence, 48-72 h. Potency, µM (doses to about 96.7 µM), inactives show at the top dose activity change, negative = cytotoxicity, hits mostly inhibitors; also: nearly all actives have a fitted effect of over 55% in size
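NIH 3T3 cells at 400 cells/well received 23 nL of compound by pintool and were incubated 48 or 72 h at 37 °C. Viability was read as ATP-coupled CellTiter-Glo luminescence.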
HEK cytotox: HEK 293 cell cytotoxicity; HEK 293 viability, ATP luminescence (CellTiter-Glo), 48-72 h; Potency, µM (top dose mostly 115 µM), for the others: at the top dose activity change, negative = cytotoxicity, most hits filed as inhibitors; 94,000 compounds, 6.6% hits; also: nearly all actives have a fitted effect of over 60% in size
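Read-out: CellTiter-Glo ATP luminescence. Cells: HEK 293, 250 cells/well. Exposure: 48 or 72 hr, 37 degree Celsius.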
Luciferase inh: blocks purified firefly luciferase enzyme activity. AID 1347043. purified P. pyralis luciferase, luminescence, biochemical. Potency, µM (highest dose often 115 µM), actives largely listed as inhibitors. P08659. 76,000 compounds, 2.5% hits; also: nearly all actives have a fitted effect of over 65% in size
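Biochemical qHTS: compound (6-point titration) added to 10uM D-luciferin plus 10uM ATP in Tris acetate pH 7.5 buffer with Mg, Tween-20 and BSA, then purified enzyme at 10nM; light output imaged.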
hNpr1 antagonist: blocks ANP-stimulated signaling of human Npr1 receptor; AID 1347048; 76,000 compounds, 1.6% hits; P16066; Potency, µM (titrated, usually from 46.3 µM), for inactives: at the top dose activity change, negative = inhibition, actives largely listed as inhibitors; HEK293 hNpr1 GloSensor cGMP, ANP-stimulated luminescence; calls by dose curve; also: nearly all actives have a fitted effect of over 60% in size
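HEK293 cells stably expressing human Npr1 and cGMP GloSensor pGS-40F, loaded 2 h with 2% GloSensor reagent, given compound 30 min at room temperature. Luminescence read before and 20 min after 0.1 nM hNppA.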
Numbers without * were called inactive; i = inactive; ? = inconclusive; nt = no result shown; [ ] = another dose, or the depositor's remark. Unless noted, calls follow the shape of the dose curve; as a rule, active = well fitted curve in the direction sought with a large enough effect; inconclusive = small, poorly fitted or top-dose-only effect, or another doubt; inactive = no such curve, though single readings can be large; an effect the other way counts as inactive or inconclusive. % is scaled to controls: 0 for no effect and ±100 for the full control effect; potency is read from the fitted curve at half-maximal effect.

SMILES	GPT2 inhibitor	NIH3T3 tox	HEK cytotox	Luciferase inh	hNpr1 antagonist
O=C([C@H]1CCC[C@@H](O)C1)N1CCN(c2ccc3nccn3n2)CC1	?	-2%	-5%	i	5%
COc1ccc(F)cc1-c1cccc(COc2ccc3c(cnn3CC[S+](C)(=O)[O-])c2)c1	-20%	?	?	i	?
COCCN1Cc2ccccc2N(CC(O)COc2ccccc2)CCC1=O (centres undefined)	nt	-25%	?	nt	nt
O=C(C1CCCN([S+](=O)([O-])c2cccs2)C1)N1CCC(c2nc3ncccc3[nH]2)CC1 (centres undefined)	i	-13%	?	nt	nt
O=C(c1ccc(F)c(Cl)c1)N1CCN(c2cc(-c3cccs3)[nH]n2)CC1	i	?	?	i	-21%
O=C(NCc1cccc(F)c1)c1nc2c(o1)CCN(Cc1cccc(Cl)c1)CC2	-12%[88.5 µM]	?	?	i	?
CC(=O)NC1(C)CCN(Cc2ccc(-c3ccccc3OCc3ccccc3)cc2)C1 (centres undefined)	4%[88.5 µM]	32µM*	32µM*	?	-4%[70.6 µM]
Cc1ccccc1CN1CCCC(CCNS(=O)(=O)C2CC2)C1 (centres undefined)	-9%	-1%	-11%	i	-1%
O=C(N[C@H]1CCN2C(=O)c3cc(-c4ccc5c(c4)OCO5)ccc3NC(=O)[C@H]12)c1cccc(F)c1	i	79µM*	?	i	-11%
CCOC(=O)C1(Cc2ccccc2Cl)CCN(Cc2cccnc2)CC1	1%	?	?	i	-8%
NC(=O)Cc1c[nH]c2ncc(-c3cccc(F)c3)cc12	-11%[88.5 µM]	89µM*	-13%[230 µM]	i	-2%[70.6 µM]
CCc1ccc(CN2CCCC(CO)(Cc3ccc(F)cc3F)C2)cc1 (centres undefined)	-5%	79µM*	?	i	-1%
N#Cc1cccc(-c2ccnc(N[C@H]3CO[C@H]4[C@@H]3OC[C@H]4OC(=O)Nc3cccc4ccccc34)n2)c1	?	?	22µM*	i	-29%
O=C(NC1CCCC1)c1ccc(OC2CCN(CCCC(F)(F)F)CC2)c(Cl)c1	i	?	32µM*	i	-3%
COc1ccc(F)cc1-c1ccc(CN2CCC(NC(=O)Nc3ccc(Cl)cc3)C2)cc1 (centres undefined)	nt	11µM*	13µM*	nt	nt
Cc1cccc(OCC(=O)NCCn2ccn3nc(-c4ccc(C)cc4C)cc3c2=O)c1	-1%	?	?	?	-23%
Cc1nn2c(c1-c1ccnn1C(C)C)N(Cc1ccc3c(c1)CCO3)CCC2	i	32µM*	?	i	-2%[70.6 µM]
CN1C[C@@H](NC(=O)c2cccnc2)C[C@H]1c1nc(-c2cnccn2)no1	-4%[88.5 µM]	i	-6%[172 µM]	i	9%[70.6 µM]
O=C1N(C2CCOCC2)C[C@H]2CN(Cc3ccc(C(F)(F)F)cc3)CCN12	i	-23%[138 µM]	?	i	?
O=c1[nH]cnc2[nH]ncc12	4%	nt	nt	nt	nt
COc1ccc(-c2ccc3ncc(Nc4cccnc4OC)n3n2)cc1OC	?	-82%[138 µM]	14µM*	i	-1%[70.6 µM]
Cc1cccc(-c2nc3ccc(C(=O)NC4CC4)cc3o2)n1	-4%	?	45µM*	nt	nt
COc1ccc2[nH]c3c(c2c1)CCNC31CCN(C(=O)Cc2cccc(F)c2)CC1	-11%	?	?	i	-4%
CN1CCC(N[C@H]2C[C@@H](Cc3cc(-c4ccc(F)cc4)on3)C2(C)C)CC1	4%[88.5 µM]	7.1µM*	8.9µM*	63µM*	?
CC(C)(C)CC(=O)N1CCCC(C(=O)Nc2cccc(-c3ccc(F)cc3)c2)C1 (centres undefined)	?	?	?	i	-11%
O=C1Nc2ccc(-c3ccccc3)cc2C(=O)N2CC[C@H](NS(=O)(=O)c3cccs3)[C@@H]12	-27%	20µM*	?	i	-14%
O=C(NC1CCCN(c2cc(-c3ccccc3)[nH]n2)C1)c1ccc2[nH]ccc2c1 (centres undefined)	-21%	?	?	32µM*	-20%
